Test results reported in PubChem BioAssay (NCI).
This is part of a sample that, as a whole, favours compounds with a hit. Of some 79,000 tested, about 15% had one in any assay. A number with no mark means an inactive call. Calls of active or inactive are those of the source. No stated cut-off is given here; in the data, active means growth inhibition above about 70%; inactive means the rest.

Assay: NCI Yeast Anticancer Drug Screen. Data for the rad50 strain (AID 155);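 further: 0% = growth of vehicle-only cultures of the same strain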
Conditions: S. cerevisiae rad50 strain growth inhibition; at 5.0 µM (retest, dose inferred, filed as 0.5); active compounds read high
In short: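 A DNA repair-deficient yeast mutant serves as the test organism; compound-induced growth inhibition is calculated against vehicle-treated cells.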

| Compound | growth inhibition |
| --- | --- |
| CCC(C)(C)NCCCCCNc1cc(OC)cc2cccnc12 | -2% |
| CCCCCCCCCCCC(=O)OCCOP(=O)(OCC)OCC | -1% |
| COc1cccc2c1S(=O)(=O)C(c1ccccc1)=CC2=O | 45% |
| CC(C)(C)c1ccc(-n2c3nc(=O)n(-c4ccccc4C(F)(F)F)c(=O)c-3cc3ccccc32)cc1 | 13% |
| CCOC(=O)c1cc(C)ccc1-c1ccc(C)cc1C(=O)OCC | 1% |
| NC(=O)C1C(=O)c2cccc3c2C1(Br)C(Br)CCC3 (stereo not drawn) | 12% |
| COC(=O)/C(=C/C=C(c1ccccc1)c1ccccc1)N(C(C)=O)C(C)=O | 0% |
| O=C1c2cccc3cc([N+](=O)[O-])cc(c23)C(=O)N1O | 34% |
| CCNc1cc(N)[n+](CC)c2n[nH]c(/N=C/c3cc(Cl)cc(Cl)c3O)c12 | 37% |
| CCOC(=O)c1[nH]c(Br)c(-c2ccc(OC)c(OC)c2)c1Br | 1% |
| COc1ccc(CC2=CC(=O)C(=O)C=C2C)cc1 | 2% |
| O=C(O)CCC/C(=N\Nc1ccccc1)C(=O)O | 5% |
| CC1(C)OC2C(COC(c3ccccc3)(c3ccccc3)c3ccccc3)OC(n3cnc4c(N)ncnc43)C2O1 (stereo not drawn) | -1% |
| O=[N+]([O-])c1cnc(F)c(Br)c1 | 99% (active) |
| C=C(C#N)C(=O)OCC(CC)CC.C=C(C#N)C(=O)OCC(CC)CC.CS(C)=O.CS(C)=O.Nc1c(N=Nc2ccc(-c3ccc(N=Nc4cc(S(=O)(=O)[O-])c5ccccc5c4N)cc3)cc2)cc(S(=O)(=O)[O-])c2ccccc12.[Pt+2] | -13% |
| CCCCCOCC(=O)OC | -1% |
| COC1/C=C\OC2(C)Oc3c(C)c(O)c4c(c3C2=O)C2=NC(C)(C)N(c3ccccc3)C2=C(NC(=O)/C(C)=C\C=C\C(C)C(O)C(C)C(O)C(C)C(OC(C)=O)C1C)C4=O (stereo not drawn) | -2% |
| C/C(=C/C(=O)N1c2ccccc2CC1c1c[nH]c2ccccc12)C(=O)O (stereo not drawn) | -1% |
| CSc1nc(C)c(C(=O)CCN2CCOCC2)s1 | -7% |
| Cn1c(=S)c2[nH]c(=S)[nH]c2n(C)c1=O | 85% (active) |
| CC(C)CCC(C)(C)c1cc(O)ccc1O | 35% |
| CCc1c(-c2ccccc2)c(CN2CCCCC2)c2ccccn12 | 6% |
| Clc1ccc(CN2COc3c(ccc4cccnc34)C2)c(Cl)c1 | 2% |
| Cc1[nH]c2ccccc2c1/C=C1/CCCCCCC1=O | -1% |

Same assay, conditions: S. cerevisiae rad50 strain growth inhibition; at 50.0 µM (retest, dose inferred, filed as 5.0); active compounds read high

| Compound | growth inhibition |
| --- | --- |
| CCC(C)(C)NCCCCCNc1cc(OC)cc2cccnc12 | 67% |
| CCCCCCCCCCCC(=O)OCCOP(=O)(OCC)OCC | 91% (active) |
| COc1cccc2c1S(=O)(=O)C(c1ccccc1)=CC2=O | 99% (active) |
| CC(C)(C)c1ccc(-n2c3nc(=O)n(-c4ccccc4C(F)(F)F)c(=O)c-3cc3ccccc32)cc1 | 96% (active) |
| CCOC(=O)c1cc(C)ccc1-c1ccc(C)cc1C(=O)OCC | 29% |
| NC(=O)C1C(=O)c2cccc3c2C1(Br)C(Br)CCC3 (stereo not drawn) | 99% (active) |
| COC(=O)/C(=C/C=C(c1ccccc1)c1ccccc1)N(C(C)=O)C(C)=O | 13% |
| O=C1c2cccc3cc([N+](=O)[O-])cc(c23)C(=O)N1O | 56% |
| CCNc1cc(N)[n+](CC)c2n[nH]c(/N=C/c3cc(Cl)cc(Cl)c3O)c12 | 80% (active) |
| CCOC(=O)c1[nH]c(Br)c(-c2ccc(OC)c(OC)c2)c1Br | 98% (active) |
| COc1ccc(CC2=CC(=O)C(=O)C=C2C)cc1 | 27% |
| O=C(O)CCC/C(=N\Nc1ccccc1)C(=O)O | 97% (active) |
| CC1(C)OC2C(COC(c3ccccc3)(c3ccccc3)c3ccccc3)OC(n3cnc4c(N)ncnc43)C2O1 (stereo not drawn) | 80% (active) |
| O=[N+]([O-])c1cnc(F)c(Br)c1 | 99% (active) |
| C=C(C#N)C(=O)OCC(CC)CC.C=C(C#N)C(=O)OCC(CC)CC.CS(C)=O.CS(C)=O.Nc1c(N=Nc2ccc(-c3ccc(N=Nc4cc(S(=O)(=O)[O-])c5ccccc5c4N)cc3)cc2)cc(S(=O)(=O)[O-])c2ccccc12.[Pt+2] | 98% (active) |
| CCCCCOCC(=O)OC | 13% |
| COC1/C=C\OC2(C)Oc3c(C)c(O)c4c(c3C2=O)C2=NC(C)(C)N(c3ccccc3)C2=C(NC(=O)/C(C)=C\C=C\C(C)C(O)C(C)C(O)C(C)C(OC(C)=O)C1C)C4=O (stereo not drawn) | 78% (active) |
| C/C(=C/C(=O)N1c2ccccc2CC1c1c[nH]c2ccccc12)C(=O)O (stereo not drawn) | 39% |
| CSc1nc(C)c(C(=O)CCN2CCOCC2)s1 | 67% |
| Cn1c(=S)c2[nH]c(=S)[nH]c2n(C)c1=O | 91% (active) |
| CC(C)CCC(C)(C)c1cc(O)ccc1O | 99% (active) |
| CCc1c(-c2ccccc2)c(CN2CCCCC2)c2ccccn12 | 3% |
| Clc1ccc(CN2COc3c(ccc4cccnc34)C2)c(Cl)c1 | 91% (active) |
| Cc1[nH]c2ccccc2c1/C=C1/CCCCCCC1=O | 45% |
